Values joined by “and” are separate entries in the source; they are usually repeats but may differ in a detail not shown here. Equal values may be shown once. Inconclusive results are not listed. Entries that show only a call come without a potency. A structure can be active in one record and inactive in another. Active and inactive are the calls of the source. Unless noted, the call rests on the fitted dose curve; in most records, active means well fitted curve in the direction sought with a large enough effect in the repeat runs; inconclusive means weak or mixed curves; inactive means no such curve, though single readings can be large; an effect the other way counts as inactive or inconclusive.
Experiments:
[1] = qHTS assay to identify small molecule HDAC inhibitors (AID 1259364); further: nearly all actives have a fitted effect of over 45% in size; further: potency means the concentration at half of the fitted maximal effect
How it was run: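 Homogeneous cell-based luminescent assay of endogenous class I/II HDAC activity; HCT-116 cells, 2 h compound exposure, 30 min HDAC-Glo development at RT.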

[2] = qHTS assay to identify small molecule HDAC inhibitors - cell viability counter screen (AID 1259365); further: series mostly up to about 92 µM; nearly all actives have a fitted effect of over 50% in size
How it was run: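 Wild-type HCT-116 cells were seeded at 1,500 per well, incubated overnight at 37 C, then exposed to compounds in DMSO for 2hr. Viability was read by CellTiter-Glo luminescence after 30min at room temperature.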

[3] = qHTS assay to identify small molecule agonists of the sonic hedgehog signaling (Shh) pathway - cell viability counter screen (AID 1259366); further: nearly all actives have a fitted effect of over 50% in size; further: potency means the concentration at half of the fitted maximal effect
How it was run: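 NIH/3T3-derived 3T3 Gli1-Luc cells (stable Gli1-responsive firefly luciferase reporter) were seeded, rested 4 hr at 37 C/5% CO2, then exposed to compounds in DMSO for 24 hr; viability was read by CellTiter-Fluor fluorescence in the same wells.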

[4] = qHTS assay to identify small molecule antagonists of the sonic hedgehog signaling (Shh) pathway - cell viability counter screen (AID 1259367); further: nearly all actives have a fitted effect of over 55% in size; further: potency means the concentration at half of the fitted maximal effect
How it was run: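 NIH/3T3-derived Gli1-Luc reporter cells (2,000 per well) rested 4 hr at 37 C, then received DMSO compounds plus conditioned medium. After 23 hr of treatment, CellTiter-Fluor was added for 1 hr at 37C and fluorescence read.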

[5] = qHTS assay to identify small molecule agonists of the sonic hedgehog signaling (Shh) pathway (AID 1259368; calls by dose curve; further: series mostly up to about 92 µM; nearly all actives have a fitted effect of over 15% in size)
How it was run: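 Steps: seed 3T3 Gli1-Luc cells, incubate 4 hr at 37 C, pin-transfer compounds in DMSO alongside a positive control, incubate 24 hr, add luciferase detection reagent, wait 30 min at room temperature, read luminescence.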

[6] = qHTS assay to identify small molecule antagonists of the sonic hedgehog signaling (Shh) pathway (AID 1259369; calls by dose curve; further: nearly all actives have a fitted effect of over 45% in size; further: potency means the concentration at half of the fitted maximal effect)
How it was run: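 Inhibition of Shh signalling is measured as reduced Gli1-response-element firefly luciferase output in an NIH/3T3-derived stable reporter clone stimulated with conditioned medium for 24hr.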

[7] = target: Estrogen receptor beta (Homo sapiens) (UniProt Q92731); assay: qHTS assay to identify small molecule agonists of the estrogen receptor beta (ER-beta) signaling pathway (AID 1259377; active means well fitted activation curve with a large enough effect in the signal ratio in the repeat runs, not every such curve was filed as active; the % refers to the signal ratio)
How it was run: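 ER-beta-UAS-bla HEK293T (GripTite) cells carrying a UAS-driven beta-lactamase reporter, in medium with 2% charcoal-stripped FBS, were exposed to compounds for 16 hr at 37C; LiveBLAzer B/G FRET substrate was then added and fluorescence read after 2 hours at room temperature.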

[8] = target: Estrogen receptor beta (Homo sapiens) (UniProt Q92731); assay: qHTS assay to identify small molecule antagonists of the estrogen receptor beta (ER-beta) signaling pathway (AID 1259378; active means well fitted inhibition curve with a large enough effect in the signal ratio in the repeat runs, not every such curve was filed as active; the % refers to the signal ratio; further: potency means the concentration at half of the fitted maximal effect)
How it was run: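 ER-beta-UAS-bla HEK293T (GripTite) cells in 2% charcoal-stripped FBS medium were preincubated 6 hr at 37C, dosed with compound, then stimulated with 1 nM E2 (final) for 16 hr; beta-lactamase reporter read by B/G FRET fluorescence after 2 hr substrate loading.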

[9] = qHTS assay to identify small molecule phospholipidosis (PLD) inducers (AID 1259344; active means well fitted curve in the direction sought with a large enough effect; an effect the other way counts as inactive or inconclusive)
How it was run: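 HepG2 cells on collagen I, attached 4 h at 37 C, were co-treated with compound and LipidTOX Red dye for 24 h at 37 C, then fixed with paraformaldehyde plus Hoechst 33342 and imaged by high-content microscopy for phospholipid accumulation.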

Estrogen receptor beta (Homo sapiens), sequence (Q92731 whole entry, looked up): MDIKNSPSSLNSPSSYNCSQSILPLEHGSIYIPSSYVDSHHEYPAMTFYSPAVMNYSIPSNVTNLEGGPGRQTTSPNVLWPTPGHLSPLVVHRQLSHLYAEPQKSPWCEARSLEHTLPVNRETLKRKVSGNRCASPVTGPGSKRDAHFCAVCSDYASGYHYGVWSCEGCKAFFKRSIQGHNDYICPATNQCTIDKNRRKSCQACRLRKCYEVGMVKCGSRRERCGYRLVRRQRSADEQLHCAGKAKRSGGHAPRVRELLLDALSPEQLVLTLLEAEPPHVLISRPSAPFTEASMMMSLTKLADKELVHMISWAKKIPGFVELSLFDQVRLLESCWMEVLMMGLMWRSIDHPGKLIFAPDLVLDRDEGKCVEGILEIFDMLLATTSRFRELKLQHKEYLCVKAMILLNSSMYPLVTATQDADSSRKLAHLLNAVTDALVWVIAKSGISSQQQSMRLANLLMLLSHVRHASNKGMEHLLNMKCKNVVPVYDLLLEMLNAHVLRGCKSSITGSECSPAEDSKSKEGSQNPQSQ

SMILES	Potency [1]	outcome [2]	Potency [3]	Potency [4]	outcome [5]	Potency [6]	Potency [7]	Potency [8]	outcome [9]
CC(C)CC(=O)CC(C)C	inactive	inactive	inactive	inactive	inactive	inactive	inactive	inactive	–
C#CCN(C)Cc1ccccc1	inactive	inactive	inactive	inactive	inactive	inactive	inactive	inactive	inactive
OC[C@H]1O[C@@](CO)(O[C@H]2O[C@H](CO)[C@@H](O)[C@H](O)[C@H]2O)[C@@H](O)[C@@H]1O	inactive	–	inactive	inactive	inactive	inactive	inactive	inactive	inactive
Cc1cc(C)c(C)cc1C	inactive	inactive	inactive	inactive	inactive	inactive	–	–	–
O=C(O)c1ccc(C(=O)O)cc1	inactive	inactive	inactive	inactive	inactive	inactive	–	–	–
CCCCCCCCCCCCOCCO	inactive	inactive	inactive	48.6 µM (active) and inactive	inactive	27.3 µM (active) and inactive	–	–	–
O=C(O)c1cc(O)c(O)c(O)c1	inactive	–	61.7 µM (active) and inactive	inactive	inactive	27.6 µM (active) and inactive	–	–	inactive
Cc1cnc(C(=O)NCCc2ccc(S(=O)(=O)NC(=O)NC3CCCCC3)cc2)cn1	inactive	inactive	inactive	inactive	inactive	inactive	–	inactive	inactive
O=S(=O)(O)c1ccc2ccccc2c1	inactive	inactive	inactive	inactive	inactive	inactive	–	–	–
OCc1cccnc1	inactive	–	inactive	inactive	inactive	inactive	–	–	inactive
CCCCOC(=O)COc1ccc(Cl)cc1Cl	inactive	inactive	inactive	inactive	inactive	inactive	–	–	–
Nc1cc([N+](=O)[O-])ccc1O	inactive	inactive	48.6 µM (active)	inactive	inactive	inactive	–	–	–
O=C(O)c1ccc2c(c1)C(=O)OC2=O	inactive	inactive	inactive	inactive	inactive	inactive	inactive	inactive	–
COCCCOc1ccnc(CS(=O)c2nc3ccccc3[nH]2)c1C (stereo not drawn)	30.5 µM (active) and inactive	–	inactive	inactive	inactive	inactive	inactive	inactive	inactive
O=C(O)c1cc(C(=O)O)cc(S(=O)(=O)O)c1	inactive	inactive	inactive	inactive	inactive	inactive	–	–	–
CCCCCOC(C)=O	inactive	inactive	inactive	inactive	inactive	inactive and 27.3 µM (active)	–	–	–
CCCCCCCCC/C=C/CC1CC(=O)OC1=O (stereo not drawn)	inactive	inactive	inactive	inactive	inactive	inactive	–	–	–
CCCCCC(N)=O	inactive	inactive	inactive	inactive	inactive	inactive	inactive	inactive	inactive
Cc1ccc(S(N)(=O)=O)cc1	inactive	inactive	inactive	inactive	inactive	inactive	–	–	–
CCCCCCCCCCCCCCCO	inactive	inactive	30.9 µM (active) and inactive	inactive	inactive	27.5 µM (active) and inactive	inactive	–	–
CC(C)(N)CO	inactive	inactive	inactive	inactive	inactive	inactive	inactive	inactive	–

SMILES	Potency [1]	outcome [2]	Potency [3]	Potency [4]	outcome [5]	Potency [6]	Potency [7]	Potency [8]	outcome [9]
CCc1cccc(C)c1N	inactive	inactive	inactive	inactive	inactive	inactive	–	–	–
CN(C)CCC(c1ccccc1)c1ccccn1 (stereo not drawn)	inactive	inactive	inactive	inactive	inactive	inactive	inactive	inactive	inactive
CCN(CC)c1ccc(C(=O)c2ccccc2C(=O)O)c(O)c1	inactive	inactive	inactive	inactive	inactive	inactive	inactive	inactive	–
CCC(O)OCCCOC (stereo not drawn)	inactive	–	22.2 µM (active) and inactive	28 µM (active) and inactive	inactive	inactive	inactive	inactive	–
CC(=O)CC(=O)Nc1ccccc1C	inactive	inactive	inactive	inactive	inactive	inactive	inactive	inactive	–
CC(O)COCC(C)O (stereo not drawn)	inactive	–	inactive	inactive	inactive	inactive	–	–	–
CCCCCCCCCCCCc1ccccc1	inactive	–	inactive	inactive	inactive	inactive	–	–	–
O=S1(=O)CC=CC1	inactive	inactive	inactive	46.9 µM (active) and inactive	inactive	6.62 µM (active) and inactive	inactive	inactive	–
CC(=O)CC(=O)Nc1ccccc1	inactive	inactive	inactive	inactive	inactive	inactive	inactive	inactive	–
CN(C)CCOCCN(C)C	inactive	inactive	inactive	inactive	inactive	inactive	inactive	inactive	–
C=C(C)C(=O)Nc1ccc(Cl)c(Cl)c1	inactive	inactive	inactive	inactive	inactive	17.4 µM (active) and 43.1 µM (active)	inactive	inactive	–
OCC(CO)(CBr)CBr	inactive	–	inactive	inactive	inactive	inactive	–	–	–
CC1CCC2CC1C2(C)C (stereo not drawn)	inactive	inactive	inactive	inactive	inactive	inactive	inactive	inactive	–
CCCCCCCCCCCCS	inactive	–	inactive	inactive	inactive	inactive	inactive	inactive	–
Cc1ccc2oc(=O)ccc2c1	inactive	–	inactive	inactive	inactive	inactive	inactive	inactive	–
Cc1cccnc1	inactive	–	inactive	inactive	inactive	inactive	inactive	inactive	–
CC(=O)c1ccccc1	inactive	–	inactive	inactive	inactive	inactive	–	–	–
CSCCC=O	inactive	–	inactive	inactive	inactive	inactive	inactive	inactive	–
CCCCCCCC(=O)OC	inactive	–	inactive	inactive	inactive	inactive	inactive	inactive	–
O=C(CC(C(=O)OC1CCCCC1)S(=O)(=O)O)OC1CCCCC1 (stereo not drawn)	inactive	inactive	inactive	inactive	inactive	inactive	inactive	inactive	–
O=[N+]([O-])c1ccc(/C=C/c2ccc([N+](=O)[O-])cc2S(=O)(=O)O)c(S(=O)(=O)O)c1	inactive	inactive	inactive	inactive	inactive	inactive	inactive	inactive	–

SMILES	Potency [1]	outcome [2]	Potency [3]	Potency [4]	outcome [5]	Potency [6]	Potency [7]	Potency [8]	outcome [9]
ON=C1CCCCC1	inactive	inactive	inactive	inactive	inactive	inactive and 27.3 µM (active)	inactive	inactive	–
O=P(OC(CCl)CCl)(OC(CCl)CCl)OC(CCl)CCl	inactive	–	30.5 µM (active)	30.5 µM (active)	inactive	inactive	inactive	54.5 µM (active)	–
C[Si](O[Si](C)(C)C)O[Si](C)(C)C	inactive	–	inactive	inactive	inactive	inactive	inactive	inactive	–
CCCCCCCCCC	inactive	inactive	inactive	inactive	inactive	inactive	inactive	inactive	–
O=C(Oc1ccccc1)c1ccccc1	inactive	–	inactive	inactive	inactive	inactive	inactive	inactive	–
c1ccc2scnc2c1	inactive	–	inactive	inactive	inactive	inactive	inactive	inactive	–
Fc1ccc(Br)cc1	inactive	–	inactive	inactive	inactive	inactive	–	–	–
O=c1[nH]nnc2ccccc12	inactive	inactive	inactive	inactive	inactive	inactive	inactive	inactive	–
CC1=C(C)S(=O)(=O)CCS1(=O)=O	inactive	–	inactive	inactive	inactive	21.3 µM (active) and 38.6 µM (active)	inactive	inactive	–
Cc1ccc(N(C)C)cc1	inactive	–	inactive	inactive	inactive	inactive	inactive	inactive	–
CN(C)CCC(c1ccc(Cl)cc1)c1ccccn1 (stereo not drawn)	inactive	–	61.3 µM (active) and inactive	68.7 µM (active)	inactive	24.4 µM (active) and 17.2 µM (active)	–	–	–
CCCCCC/C(C=O)=C\c1ccccc1	inactive	–	inactive	inactive	inactive	inactive	inactive	inactive	–
CCC(O)OC(O)CC (stereo not drawn)	inactive	–	inactive	inactive	inactive	inactive	–	–	–
CC1CCC(C(C)C)C(O)C1 (stereo not drawn)	inactive	inactive	inactive	inactive	inactive	inactive	inactive	inactive	–
CC(C)(C)[C@@H](O)[C@@H](Cc1ccc(Cl)cc1)n1cncn1	inactive	inactive	inactive	inactive	inactive	–	inactive	inactive	–
C=C(C)C(=O)OCCOCCOCCOC(=O)C(=C)C	inactive	–	inactive	inactive	inactive	–	–	–	–
COS(C)(=O)=O	inactive	–	inactive	inactive	inactive	inactive	–	–	–
C=C(C)C(=O)O[C@H]1C[C@@H]2CC[C@@]1(C)C2(C)C	inactive	–	inactive	inactive	inactive	inactive	–	inactive	–
CCCCC(CC)COC(=O)CCCCC(=O)OCC(CC)CCCC (stereo not drawn)	inactive	inactive	inactive	inactive	inactive	inactive	inactive	inactive	–
CCCCC(CC)CO (stereo not drawn)	inactive	inactive	inactive	inactive	inactive	inactive	inactive	inactive	–
